Test [1] has as its target Hepatocyte nuclear factor 4-alpha (Homo sapiens) (UniProt P41235). The test can be described thus: ATG_HNF4a_TRANS: Attagene TRANS-FACTORIAL HepG2 Assay for human Hepatocyte Nuclear Factor 4 alpha (HNF4a) (AID 2282982; active = hit-call score of the fitted dose curve at least 0.9, where 1 is the maximum). The following applies: HepG2 HNF4a transactivation reporter, mRNA readout. The essentials: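 Multiplexed reporter assay: transfected HepG2, 24 h exposure, total RNA → oligo(dT) RT → PCR → 6-FAM extension → HpaI digest → CE fluorescence. DMSO = negative control.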

Test [2] in a line: ATG_M_06_TRANS: Attagene TRANS-FACTORIAL HepG2 Assay for M06 Transcription Factor (Internal Marker) (AID 2282983; active = hit-call score of the fitted dose curve at least 0.9, where 1 is the maximum). The following applies: HepG2 Attagene TRANS M06 internal marker reporter. The essentials:
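Multi-reporter-transfected HepG2, 24 h treatment; reporter transcripts quantified via RT-PCR, primer-extension labelling and CE. DMSO-normalized gain-of-signal fit.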

A short description of test [3]: ATG_M_32_TRANS: Attagene TRANS-FACTORIAL HepG2 Assay for M32 Transcription Factor (Internal Marker) (AID 2282984; active = hit-call score of the fitted dose curve at least 0.9, where 1 is the maximum;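 note: transcript level of a background control reporter unit measured by RT-PCR and capillary electrophoresis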). The following applies: HepG2 Attagene TRANS M32 internal marker reporter. The essentials:
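Cell-based TRANS-format assay in HepG2: exogenous chimeric GAL4 reporter units transiently expressed, compounds applied 24 h. Reporter mRNA detected by RT-PCR plus capillary electrophoresis; this readout is an internal background marker.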

Test [4] concerns the target Transcriptional activator Myb (Homo sapiens) (UniProt P10242). The experiment in a line: ATG_Myb_CIS: Attagene CIS-FACTORIAL HepG2 Assay for human Myeloblastosis (Myb) Proto-Oncogene Transcription Factor (AID 2282986). Conditions: HepG2 Attagene CIS-FACTORIAL Myb reporter transcription; actives raise or lower the signal. The essentials: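 After 24 h of compound dosing, total RNA from transfected HepG2 cells is reverse-transcribed and the reporter sequences amplified, labeled and separated by capillary electrophoresis. Values come from bidirectional fitting against DMSO.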

Test [5] deals with Nuclear respiratory factor 1 (Homo sapiens) (UniProt Q16656). The test can be described thus: ATG_NRF1_CIS: Attagene CIS-FACTORIAL HepG2 Assay for human Nuclear Respiratory Factor 1 (NRF1) Orphan Gene (AID 2282987). The following applies: HepG2 NRF1 cis-element reporter, Attagene multiplex; actives raise or lower the signal. In short, it runs like this: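 Measured: fluorescent reporter-specific RT-PCR products from transfected HepG2 cells, separated by capillary electrophoresis. Exposure lasted 24 h. Analysis used bidirectional curve fitting with DMSO as negative control.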

In test [6] the target is Myc proto-oncogene protein (Homo sapiens) (UniProt P01106). The test can be described thus: ATG_Myc_CIS: Attagene CIS-FACTORIAL HepG2 Assay for human Myelocytomatosis (Myc) Proto-Oncogene Transcription Factor (AID 2282990). Conditions: HepG2, Attagene cis-reporter transcription factor activity; actives raise or lower the signal. The essentials:
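Cells of the HepG2 human liver line bear multiple cis-driven reporter transcription units. Reporter mRNA after 24 h exposure is reverse-transcribed, amplified, labelled and resolved by capillary electrophoresis, with gain- or loss-of-signal fitting relative to DMSO.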

The nature of test [7]: ATG_NF_kB_CIS: Attagene CIS-FACTORIAL HepG2 Assay for human Nuclear Factor Kappa B (NF-kB) (AID 2282991). The following applies: HepG2 Attagene cis-factorial NF-kB reporter mRNA; actives raise or lower the signal. The essentials: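 Fluorescence of labelled RT-PCR products separated by capillary electrophoresis gives reporter mRNA levels from transfected HepG2 cells exposed 24 h; values are fitted in both directions relative to DMSO.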

A short description of test [8]: ATG_NRF2_ARE_CIS: Attagene CIS-FACTORIAL HepG2 Assay for human Nuclear Factor Erythroid 2 Related Factor 2 (NFR2) response to Antioxidant Response Elements (ARE) (AID 2282992). The following applies: HepG2 Attagene ARE/NRF2 reporter, transcription factor activity; actives raise or lower the signal. The essentials: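 Using transiently transfected HepG2 cells exposed for 24 h, reporter mRNA levels were determined by RT-PCR with fluorescent primer extension and capillary electrophoresis, analysed for gain or loss of signal against DMSO.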

Test [9] is described as follows: ATG_Oct_MLP_CIS: Attagene CIS-FACTORIAL HepG2 Assay for human Octamer-Binding Transcription Factor (Oct) (AID 2282993). Conditions: HepG2 Attagene cis-factorial Oct reporter, mRNA; actives raise or lower the signal. The essentials: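 Readout is reporter transcript level from RT-PCR with fluorescent primer extension and capillary electrophoresis, fitted in both directions against DMSO. Transfected HepG2 reporter units report endogenous factor activity after 24 h dosing.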

The target in test [10] is Cellular tumor antigen p53 (Homo sapiens) (UniProt P04637). The test can be described thus: ATG_p53_CIS: Attagene CIS-FACTORIAL HepG2 Assay for human p53 Transcription Factor (AID 2282994). Conditions: HepG2 p53 cis-element reporter, Attagene mRNA; actives raise or lower the signal. The essentials: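 In HepG2 cells, reporter transcription units under cis-regulatory promoters were transiently introduced. Following 24 h treatment, RNA was processed to labelled, digested cDNA fragments read by capillary electrophoresis; fitting was bidirectional versus DMSO.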

The target in test [11] is human Peroxisome Proliferator-activated Receptor alpha (PPARa), PPARA (gene 5465) (UniProt Q07869). The experiment in a line: ATG_PPARa_TRANS: Attagene TRANS-FACTORIAL HepG2 Assay for human Peroxisome Proliferator-activated Receptor alpha (PPARa) (AID 2283001; active = hit-call score of the fitted dose curve at least 0.9, where 1 is the maximum). In short, it runs like this: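 Transfected HepG2 cells treated with test chemical for 24 h. RNA isolated, reverse-transcribed with oligo(dT), PCR-amplified, FAM-labelled and HpaI-digested. Fragments sized by capillary electrophoresis; gain-of-signal fit relative to DMSO.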

For test [12], the target named is human Peroxisome Proliferator-activated Receptor delta (PPARd), PPARD (gene 5467) (UniProt Q03181). The test can be described thus: ATG_PPARd_TRANS: Attagene TRANS-FACTORIAL HepG2 Assay for human Peroxisome Proliferator-activated Receptor delta (PPARd) (AID 2283002; active = hit-call score of the fitted dose curve at least 0.9, where 1 is the maximum). The essentials: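 Cell-based TRANS reporter: HepG2, transient MRTU transfection, 24 h exposure. Readout = reporter mRNA (RT-PCR/CE, 6-FAM). Gain-of-signal fit vs DMSO control.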

Test [13] addresses Nuclear receptor subfamily 4 group A member 2 (Homo sapiens) (UniProt P43354). The experiment in a line: ATG_NURR1_TRANS: Attagene TRANS-FACTORIAL HepG2 Assay for human Nuclear Receptor Related Protein 1 (NURR1) (AID 2282985; active = hit-call score of the fitted dose curve at least 0.9, where 1 is the maximum). Conditions: HepG2 Attagene TRANS reporter, mRNA readout. The essentials:
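Measures transcriptional activation by an exogenous NR-Gal4 chimera in transfected HepG2 liver cells. After 24 h, reporter RNA is reverse-transcribed, amplified and resolved by capillary electrophoresis; DMSO defines baseline.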

Test [14] can be described thus: ATG_NFI_CIS: Attagene CIS-FACTORIAL HepG2 Assay for human Nuclear Factor I (NFI) (AID 2282989). The following applies: HepG2 cis-regulatory reporter, NFI response element transcription; actives raise or lower the signal. In short, it runs like this:
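Reporter transcripts were measured by RT-PCR with fluorescent primer extension and capillary electrophoresis 24 h post-treatment. HepG2 cells carried transiently transfected cis-regulated reporter constructs reporting endogenous factor activity; gain or loss fitted against DMSO baseline.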

Test [15] is described as follows: BSK_3C_TissueFactor: BioMAP Diversity Plus: 3C Assay for Tissue Factor Biomarker Activity (AID 2282997). Conditions: BioMAP 3C HUVEC, tissue factor biomarker readout; actives raise or lower the signal. In short, it runs like this: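 In this endothelial system, HUVEC are treated for 24 h and Tissue Factor is assessed by ELISA, normalised to DMSO.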
Test [16] in a line: BSK_3C_uPAR: BioMAP Diversity Plus: 3C Assay for Urokinase-type plasminogen activator receptor (uPAR) Biomarker Activity (AID 2282998). Conditions: BioMAP 3C HUVEC, uPAR biomarker ELISA; actives raise or lower the signal. In short, it runs like this: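 Cell-surface uPAR on HUVEC (3C system) read by ELISA at 24 h post-treatment, with DMSO as baseline and fitting in both directions. Parallel cultures stained with SRB to flag overt cytotoxicity.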

Test [17] is described as follows: BSK_3C_VCAM1: BioMAP Diversity Plus: 3C Assay for Vascular cell adhesion molecule 1 (VCAM1) Biomarker Activity (AID 2282999). Conditions: BioMAP 3C HUVEC, VCAM1 ELISA, cytokine-stimulated; actives raise or lower the signal. The essentials:
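Activity fitted in both directions relative to DMSO, with ELISA measurement of the surface marker on primary HUVEC (3C) at 24 h post-treatment; parallel SRB staining (0.1% SRB, TCA-fixed, 560 nm) flagged overt cytotoxicity.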

Test [18] can be described thus: BSK_4H_Eotaxin3: BioMAP Diversity Plus: 4H Assay for Eotaxin 3 Biomarker Activity (AID 2283000).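 For outcome: CCL26 protein level quantified by ELISA in parallel with SRB cytotoxicity check.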 Conditions: primary human endothelial cells (HUVEC); actives raise or lower the signal. In short, it runs like this: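 ELISA quantitation of CCL26 (Eotaxin-3) protein from chemically dosed human vascular endothelial cells at 24 h; increases and decreases both scored relative to DMSO-treated baseline.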

Among the data in PubChem BioAssay (EPA / NIEHS) are outcome and AC50 values, retold here.

Inconclusive results are not listed. The source made the active and inactive calls. Rule for the calls, unless noted: active = hit-call score of the fitted dose curve at least 0.9, where 1 is the maximum; inactive = score below 0.9.

human Peroxisome Proliferator-activated Receptor alpha (PPARa), PPARA (gene 5465), sequence (Q07869 whole entry, looked up, the tested form may be a part): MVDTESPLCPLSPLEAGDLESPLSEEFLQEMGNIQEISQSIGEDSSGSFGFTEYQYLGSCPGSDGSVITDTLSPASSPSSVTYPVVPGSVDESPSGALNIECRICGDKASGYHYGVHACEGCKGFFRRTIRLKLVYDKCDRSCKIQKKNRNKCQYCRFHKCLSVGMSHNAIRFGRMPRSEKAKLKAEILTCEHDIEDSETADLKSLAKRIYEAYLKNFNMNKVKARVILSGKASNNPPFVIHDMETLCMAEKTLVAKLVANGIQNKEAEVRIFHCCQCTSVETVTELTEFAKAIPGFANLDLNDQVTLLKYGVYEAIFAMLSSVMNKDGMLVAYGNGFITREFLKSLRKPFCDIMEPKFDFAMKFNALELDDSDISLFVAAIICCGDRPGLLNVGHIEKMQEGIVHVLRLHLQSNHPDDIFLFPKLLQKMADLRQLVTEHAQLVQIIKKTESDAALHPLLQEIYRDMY
human Peroxisome Proliferator-activated Receptor delta (PPARd), PPARD (gene 5467), sequence (Q03181 whole entry, looked up): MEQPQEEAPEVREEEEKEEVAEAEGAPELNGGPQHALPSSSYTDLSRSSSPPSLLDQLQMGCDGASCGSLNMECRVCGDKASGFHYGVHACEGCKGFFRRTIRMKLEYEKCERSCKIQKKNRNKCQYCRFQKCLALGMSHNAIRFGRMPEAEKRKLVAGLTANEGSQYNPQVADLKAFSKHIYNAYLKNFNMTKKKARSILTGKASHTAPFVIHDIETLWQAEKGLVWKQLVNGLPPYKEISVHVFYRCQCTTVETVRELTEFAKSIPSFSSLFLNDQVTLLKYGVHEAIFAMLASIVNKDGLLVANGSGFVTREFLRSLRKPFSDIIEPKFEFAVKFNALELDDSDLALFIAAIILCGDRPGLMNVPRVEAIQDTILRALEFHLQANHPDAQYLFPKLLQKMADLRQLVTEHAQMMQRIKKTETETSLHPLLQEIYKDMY
Hepatocyte nuclear factor 4-alpha (Homo sapiens), sequence (P41235 whole entry, looked up): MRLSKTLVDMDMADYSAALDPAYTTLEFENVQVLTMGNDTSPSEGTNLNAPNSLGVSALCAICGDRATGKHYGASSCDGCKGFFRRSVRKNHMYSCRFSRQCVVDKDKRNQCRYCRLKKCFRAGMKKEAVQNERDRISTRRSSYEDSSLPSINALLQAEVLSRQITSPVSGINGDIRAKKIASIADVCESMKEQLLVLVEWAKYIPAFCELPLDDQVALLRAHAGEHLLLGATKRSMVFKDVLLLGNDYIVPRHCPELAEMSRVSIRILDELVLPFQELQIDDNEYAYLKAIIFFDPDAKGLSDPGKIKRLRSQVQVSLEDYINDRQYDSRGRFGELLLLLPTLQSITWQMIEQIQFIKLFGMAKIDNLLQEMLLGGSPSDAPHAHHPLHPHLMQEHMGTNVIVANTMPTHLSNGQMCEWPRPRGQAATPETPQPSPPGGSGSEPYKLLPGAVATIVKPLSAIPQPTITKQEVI
Transcriptional activator Myb (Homo sapiens), sequence (P10242 whole entry, looked up): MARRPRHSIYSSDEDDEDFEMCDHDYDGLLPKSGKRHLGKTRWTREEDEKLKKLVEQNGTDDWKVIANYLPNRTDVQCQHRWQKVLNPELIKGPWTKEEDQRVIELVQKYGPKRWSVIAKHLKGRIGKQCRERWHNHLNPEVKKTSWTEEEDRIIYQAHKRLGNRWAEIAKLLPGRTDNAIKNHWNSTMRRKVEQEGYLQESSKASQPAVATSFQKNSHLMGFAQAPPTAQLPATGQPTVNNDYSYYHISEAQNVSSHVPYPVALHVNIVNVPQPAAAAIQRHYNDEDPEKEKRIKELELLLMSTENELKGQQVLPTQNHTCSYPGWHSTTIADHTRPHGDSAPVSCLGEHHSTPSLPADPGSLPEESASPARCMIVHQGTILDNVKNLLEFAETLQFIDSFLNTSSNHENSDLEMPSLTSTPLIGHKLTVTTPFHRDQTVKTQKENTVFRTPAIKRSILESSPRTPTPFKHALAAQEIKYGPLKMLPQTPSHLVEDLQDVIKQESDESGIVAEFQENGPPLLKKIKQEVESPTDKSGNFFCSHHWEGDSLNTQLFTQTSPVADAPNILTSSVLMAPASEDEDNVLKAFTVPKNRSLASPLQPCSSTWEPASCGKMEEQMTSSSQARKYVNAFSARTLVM
Myc proto-oncogene protein (Homo sapiens), sequence (P01106 whole entry, looked up): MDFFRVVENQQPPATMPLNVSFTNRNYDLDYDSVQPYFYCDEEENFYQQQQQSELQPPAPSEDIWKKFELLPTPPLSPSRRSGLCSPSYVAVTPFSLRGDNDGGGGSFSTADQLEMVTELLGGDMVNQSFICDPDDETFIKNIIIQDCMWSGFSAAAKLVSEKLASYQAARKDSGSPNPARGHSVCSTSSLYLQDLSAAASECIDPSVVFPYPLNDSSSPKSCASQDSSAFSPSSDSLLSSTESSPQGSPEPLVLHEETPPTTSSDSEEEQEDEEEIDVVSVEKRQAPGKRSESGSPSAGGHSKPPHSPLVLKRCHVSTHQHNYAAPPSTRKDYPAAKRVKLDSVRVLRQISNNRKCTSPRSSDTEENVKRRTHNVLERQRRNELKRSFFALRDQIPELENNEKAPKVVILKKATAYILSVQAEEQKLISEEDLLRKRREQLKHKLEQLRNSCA
Nuclear receptor subfamily 4 group A member 2 (Homo sapiens), sequence (P43354 whole entry, looked up, the tested form may be a part): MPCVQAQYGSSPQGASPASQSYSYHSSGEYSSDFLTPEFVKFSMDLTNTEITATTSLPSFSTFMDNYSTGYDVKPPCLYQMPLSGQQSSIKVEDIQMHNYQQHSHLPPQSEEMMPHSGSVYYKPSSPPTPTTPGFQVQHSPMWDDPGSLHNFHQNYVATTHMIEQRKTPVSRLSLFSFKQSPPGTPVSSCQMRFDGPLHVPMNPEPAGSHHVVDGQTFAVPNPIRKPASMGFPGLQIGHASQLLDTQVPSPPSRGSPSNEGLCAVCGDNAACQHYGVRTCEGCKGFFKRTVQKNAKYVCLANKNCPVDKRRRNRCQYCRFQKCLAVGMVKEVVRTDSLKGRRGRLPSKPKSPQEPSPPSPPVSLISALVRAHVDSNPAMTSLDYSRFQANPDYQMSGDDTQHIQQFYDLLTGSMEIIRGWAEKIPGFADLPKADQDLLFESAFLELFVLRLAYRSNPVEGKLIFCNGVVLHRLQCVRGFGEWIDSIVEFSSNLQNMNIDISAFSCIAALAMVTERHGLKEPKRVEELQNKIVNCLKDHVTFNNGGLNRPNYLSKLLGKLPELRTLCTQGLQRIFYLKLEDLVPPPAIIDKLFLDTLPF
Cellular tumor antigen p53 (Homo sapiens), sequence (P04637 whole entry, looked up, the tested form may be a part): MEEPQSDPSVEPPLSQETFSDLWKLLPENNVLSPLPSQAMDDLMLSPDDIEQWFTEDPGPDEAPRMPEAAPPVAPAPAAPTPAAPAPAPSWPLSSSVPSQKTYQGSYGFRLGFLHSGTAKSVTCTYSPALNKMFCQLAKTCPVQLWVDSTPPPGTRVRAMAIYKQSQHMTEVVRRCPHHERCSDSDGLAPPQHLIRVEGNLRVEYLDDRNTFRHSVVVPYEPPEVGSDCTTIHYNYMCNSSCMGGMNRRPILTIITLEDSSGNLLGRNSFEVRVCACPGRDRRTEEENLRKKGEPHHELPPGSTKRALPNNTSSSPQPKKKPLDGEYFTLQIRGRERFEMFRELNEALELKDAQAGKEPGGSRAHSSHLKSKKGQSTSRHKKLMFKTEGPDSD
Nuclear respiratory factor 1 (Homo sapiens), sequence (Q16656 whole entry, looked up): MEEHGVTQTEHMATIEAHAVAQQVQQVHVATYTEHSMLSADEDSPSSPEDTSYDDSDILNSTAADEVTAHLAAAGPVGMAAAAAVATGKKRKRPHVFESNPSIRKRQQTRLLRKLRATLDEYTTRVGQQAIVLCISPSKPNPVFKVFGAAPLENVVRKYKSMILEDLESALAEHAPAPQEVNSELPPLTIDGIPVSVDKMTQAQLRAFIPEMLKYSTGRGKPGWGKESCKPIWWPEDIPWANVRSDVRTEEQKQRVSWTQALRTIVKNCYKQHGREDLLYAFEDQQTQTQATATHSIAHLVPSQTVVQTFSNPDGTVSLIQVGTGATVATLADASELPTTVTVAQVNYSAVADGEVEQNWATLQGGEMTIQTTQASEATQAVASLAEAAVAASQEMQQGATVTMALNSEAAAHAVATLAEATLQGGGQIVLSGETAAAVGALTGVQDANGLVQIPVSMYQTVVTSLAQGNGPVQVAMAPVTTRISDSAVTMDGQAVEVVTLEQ

With `COC(O)c1ccccc1` (stereo not given), the molecule was called inactive in test [1], in test [2], in [3], in test [4], in test [5] and in test [6]. The molecule was classed as inactive in test [7], in test [8], in test [9], in test [10], in test [11] and in [12].
Turning to `C=CC(F)(F)C(F)(F)C(F)(F)C(F)(F)F`, the call in test [1], in test [2], in [13], in [4], in test [5] and in test [14] was inactive. In addition, the result in test [6], in test [7], in [8], in test [9], in test [10] and in test [11] was inactive.
For `O=C(NCc1ncc(C(F)(F)F)cc1Cl)c1c(Cl)cccc1Cl`, the molecule was classed as inactive in [1], in test [2], in test [3], in [4], in test [5] and in test [14]. For the same molecule, the call in [6], in test [9], in [10], in test [15], in [16] and in [17] was inactive. Further, the result in test [18], in test [11] and in test [12] was inactive. The AC50 is 21800 nM (active) in test [7] and 1970 nM (active) in [8].
Regarding `CCCCCCCCCCCCCCCCCC[N+](C)(C)Cc1ccccc1`, the AC50 is 50000 nM (active) in test [1]; 12600 nM (active) in test [8]; 3190 nM (active) in test [9]; 1170 nM (active) in test [15]; 350 nM (active) in test [16]; 1910 nM (active) in test [17]. For the same molecule, in test [18], the AC50 was 2840 nM (active). Besides, the molecule was called inactive in test [2], in test [3], in [4], in test [5], in test [14] and in [6]. Besides, the call in test [7], in test [10] and in test [11] was inactive.
With `O=C1C=CC(=O)N1c1cccc(N2C(=O)C=CC2=O)c1`, the molecule was classed as inactive in test [1], in test [2], in [3], in test [4], in [5] and in test [14]. The call in test [6], in test [7], in test [8], in test [9], in test [10] and in [11] was inactive.
For `O=C(O)C(=O)O`, the call in test [1], in test [2], in test [3], in [4], in test [5] and in [14] was inactive. The call in test [6], in test [7], in test [8], in test [10] and in test [11] was inactive.
For the molecule `CN(CCO)S(=O)(=O)C(F)(F)C(F)(F)C(F)(F)C(F)(F)C(F)(F)C(F)(F)C(F)(F)C(F)(F)F`, the outcome in [1], in [2], in [13], in test [4], in test [5] and in test [14] was inactive. Besides, the outcome in test [6], in test [7], in [8], in test [9], in test [10] and in [15] was inactive. Besides, the outcome in test [16], in test [17], in test [18], in test [11] and in [12] was inactive.
With `Cc1ccc(N=Nc2c(O)ccc3ccccc23)c(C)c1`, the molecule was called inactive in test [1], in test [2], in [3], in test [13], in test [4] and in test [5]. Besides, the molecule was called inactive in test [14], in [6], in test [7], in [9], in test [10] and in test [16]. The outcome in [17], in test [11] and in test [12] was inactive. Further, the AC50 is 1860 nM (active) in [8], 1970 nM (active) in [15] and 3390 nM (active) in test [18].

The AC50 is the concentration giving half of the maximal activity seen.
